Records with an inconclusive call do not appear. Unmarked numbers belong to inactive results. Calls of active or inactive are those of the source. Unless noted, calls come from the whole dose curve; as a rule, active = well fitted curve in the direction sought with a large enough effect in the repeat runs; inconclusive = weak or mixed curves; inactive = no such curve, though single readings can be large; an effect the other way counts as inactive or inconclusive.

Results on eight compounds are retold here after PubChem BioAssay (Tox21).

Assay [1] can be described thus: qHTS assay to identify aromatase inhibitors - cell viability counter screen (AID 743084).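 Note: cells stimulated with testosterone during compound exposure; nearly all actives have a fitted effect of over 55% in size.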 A general note: In qHTS, concentration-response curves come from the screen itself.
For assay [2], the target named is Aryl hydrocarbon receptor (Homo sapiens) (UniProt P35869). Description: qHTS assay to identify small molecule that activate the aryl hydrocarbon receptor (AhR) signaling pathway (AID 743085).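 For activation: HG2L7.5c1 human HepG2 liver cells with stably integrated DRE-driven firefly reporter; series mostly up to about 70 µM.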 Note: nearly all actives have a fitted effect of over 15% in size. Note: potency is the fitted concentration of half-maximal effect. The gist of the method: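 HepG2 cells (HG2L7.5c1) stably carrying a firefly luciferase reporter driven by 20 dioxin responsive elements were exposed to compound for 24 h at 37C after a 5 h settling period; luminescence rise (ONE-Glo) indicated activation.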

The nature of assay [3]: qHTS assay to identify small molecule that activate the aryl hydrocarbon receptor (AhR) signaling pathway - cell viability counter screen (AID 743086).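 Note: HepG2 liver cells carrying the AhR DRE luciferase reporter; series mostly up to about 70 µM; nearly all actives have a fitted effect of over 45% in size.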 The gist of the method: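 HepG2-AhR-luc (HG2L7.5c1) cells, 4000/well, treated 24 h at 37 C with compound; viability measured as CellTiter-Fluor fluorescence after 30 min in the same wells as the luciferase read.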
The target in assay [4] is Peroxisome proliferator-activated receptor gamma (Homo sapiens) (UniProt P37231). Nature of the assay: qHTS assay to identify small molecule agonists of the peroxisome proliferator-activated receptor gamma (PPARg) signaling pathway (AID 743094; active = well fitted activation curve with a large enough effect in the signal ratio in the repeat runs, not every such curve was filed as active; the % refers to the signal ratio). The gist of the method: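 Fluorescence-based beta-lactamase readout in HEK293H PPARg UAS-bla cells after 17 h compound exposure (37C) and 1 h B/G FRET substrate incubation at room temperature.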

Assay [5] has the same target. Nature of the assay: qHTS assay to identify small molecule antagonists of the peroxisome proliferator-activated receptor gamma (PPARg) signaling pathway (AID 743191; calls by dose curve; note: series mostly up to about 63 µM; nearly all actives have a fitted effect of over 30% in size). The gist of the method: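 GeneBLAzer PPARg UAS-bla HEK293H cells, 5 h post-plating, exposed to compounds 17 h at 37C. LiveBLAzer B/G FRET substrate added for 1 h at room temperature; beta-lactamase reporter read by fluorescence intensity.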

Assay [6] in a line: qHTS assay for small molecule agonists of the antioxidant response element (ARE) signaling pathway - cell viability counter screen (AID 743203; calls by dose curve; note: nearly all actives have a fitted effect of over 55% in size). The gist of the method:
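Parallel cytotoxicity read-out for the ARE-bla screen: HepG2 reporter cells, 16 hrs with compounds, then CellTiter-Glo luminescence.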

A short description of assay [7]: qHTS assay for small molecule activators of the heat shock response signaling pathway - cell viability counter screen (AID 743209). Note: nearly all actives have a fitted effect of over 50% in size. The gist of the method: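 To flag cytotoxic compounds, HSE-bla HeLa cells plated at 1500 cells/well were dosed for 5 h at 37 C, followed by the reporter FRET read and then CellTiter-Glo, with luminescence recorded 30 min after reagent addition.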

The nature of assay [8]: qHTS assay for small molecule activators of the heat shock response signaling pathway (AID 743210; active = well fitted activation curve with a large enough effect in the signal ratio in the repeat runs, with a control signal flat, not every such curve was filed as active; the % refers to the signal ratio;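 note: HeLa cells with beta-lactamase reporter driven by heat shock elements; series mostly up to about 63 µM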). The gist of the method:
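Beta-lactamase reporter read-out: FRET substrate fluorescence after 2.5 h at RT, following 5 h compound treatment at 37 C of HeLa cells carrying HSE-driven bla reporter; quantitative HTS format.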

Assay [9] can be described thus: qHTS assay to identify small molecule agonists of the peroxisome proliferator-activated receptor delta (PPARd) signaling pathway - cell viability counter screen (AID 743211). Note: nearly all actives have a fitted effect of over 55% in size. The gist of the method: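 PPARd-bla HEK293H cells (UAS-beta-lactamase reporter) were treated with compounds for 17 h at 37 C. Viability was then read in the same wells by CellTiter-Glo luminescence after 30 min at room temperature.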

Assay [10] has as its target Peroxisome proliferator-activated receptor delta (Homo sapiens) (UniProt Q03181). Nature of the assay: qHTS assay to identify small molecule agonists of the peroxisome proliferator-activated receptor delta (PPARd) signaling pathway (AID 743212; calls by dose curve). The gist of the method: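 Read-out: beta-lactamase FRET fluorescence after 2 h room-temperature incubation with LiveBLAzer B/G substrate. Cells were HEK293H carrying a UAS-bla reporter for PPARd, treated at 37 C with DMSO-dissolved compounds.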

Assay [11] shares this target. Description: qHTS assay to identify small molecule antagonists of the peroxisome proliferator-activated receptor delta (PPARd) signaling pathway (AID 743215; active = well fitted inhibition curve with a large enough effect in the signal ratio in the repeat runs, not every such curve was filed as active; the % refers to the signal ratio;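 note: cells stimulated with agonist L165041 at 300 nM final during compound exposure; series mostly up to about 62 µM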). The gist of the method: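 Screen format: qHTS, antagonist mode. HEK293H PPARd-bla cells received compound and 300 nM L165041 (final), 17 h, 37 C. Beta-lactamase detected via FRET substrate fluorescence, 2 h, room temperature.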

The nature of assay [12]: qHTS assay to identify small molecule agonists of the farnesoid-X-receptor (FXR) signaling pathway - cell viability counter screen (AID 743218). Note: nearly all actives have a fitted effect of over 45% in size. The gist of the method: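 Same-well cytotoxicity check on FXR-UAS-bla HEK 293T cells: 5 h attachment, 16 h compound at 37 C, CellTiter-Glo luminescence read at room temperature after 30 min.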
A short description of assay [13]: qHTS assay to identify small molecule antagonists of the farnesoid-X-receptor (FXR) signaling pathway - cell viability counter screen (AID 743221; active = well fitted cell-killing curve with a large enough effect in the repeat runs, not every such curve was filed as active; note: nearly all actives have a fitted effect of over 50% in size). The gist of the method:
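FXR-UAS-bla HEK 293T cells were treated with test compounds plus chenodeoxycholic acid (50 uM final) for 16 h at 37 C. Cell viability in the same wells was then read as CellTiter-Glo luminescence after 30 min at room temperature.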

For assay [14], the target named is Vitamin D3 receptor (Homo sapiens) (UniProt P11473). Description: qHTS assay to identify small molecule agonists of the vitamin D receptor (VDR) signaling pathway (AID 743222; calls by dose curve). The gist of the method:
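Using LiveBLAzer B/G FRET detection, agonism was scored in VDR-bla cells exposed overnight (16 h, 37C) to DMSO-dissolved compounds; substrate incubation was 2 h at room temperature.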

The nature of assay [15]: qHTS assay to identify small molecule antagonists of the peroxisome proliferator-activated receptor gamma (PPARg) signaling pathway - cell viability counter screen (AID 743194). Note: nearly all actives have a fitted effect of over 55% in size. The gist of the method:
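Cytotoxicity counter screen in PPARg-bla HEK293H cells, same wells as reporter assay. Compounds plus 50 nM rosiglitazone (final) for 17 h at 37 C, then viability read by CellTiter-Glo luminescence.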

Assay [16] can be described thus: qHTS assay for small molecule agonists of the antioxidant response element (ARE) signaling pathway (AID 743202; active = well fitted activation curve with a large enough effect in the signal ratio in the repeat runs, not every such curve was filed as active; the % refers to the signal ratio). The gist of the method: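 HepG2 ARE-bla reporter line, 2,000 cells/well; 5 h preincubation 37 C/5% CO2; compound (DMSO) 16 h 37 C; B/G FRET substrate 2 h RT; fluorescence intensity.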
A short description of assay [17]: qHTS assay to identify small molecule antagonists of the peroxisome proliferator-activated receptor delta (PPARd) signaling pathway - cell viability counter screen (AID 743213). Note: nearly all actives have a fitted effect of over 50% in size. The gist of the method:
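HEK293H cells with the PPARd UAS-bla reporter, co-treated 17 h at 37 C with compounds and L165041 (300 nM final), were lysed with CellTiter-Glo. Luminescence indicated viable cell content.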

The target in assay [18] is Bile acid receptor (Homo sapiens) (UniProt Q96RI1). Description: qHTS assay to identify small molecule agonists of the farnesoid-X-receptor (FXR) signaling pathway (AID 743220; active = well fitted activation curve with a large enough effect in the signal ratio in the repeat runs, not every such curve was filed as active; the % refers to the signal ratio). The gist of the method:
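FXR-UAS-bla HEK 293T cells carrying a UAS-driven beta-lactamase reporter were plated for 5 h at 37C/5% CO2, then exposed to DMSO-dissolved Tox21 10K compounds for 16 h at 37C. A LiveBLAzer B/G FRET substrate was loaded for 2 h at room temperature before fluorescence reading.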

Assay [19] has as its target Vitamin D3 receptor (Homo sapiens) (UniProt P11473). Nature of the assay: qHTS assay to identify small molecule antagonists of the vitamin D receptor (VDR) signaling pathway (AID 743223; active = well fitted inhibition curve with a large enough effect in the signal ratio in the repeat runs, not every such curve was filed as active; the % refers to the signal ratio). The gist of the method: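 VDR-bla cells were plated, incubated 4 h at 37C, then given compound and 1alpha,25-dihydroxyvitamin D3 (3 nM final). After 16 h at 37C, LiveBLAzer B/G FRET substrate was added for 2 h at room temperature and fluorescence read.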

Assay [20] addresses Bile acid receptor (Homo sapiens) (UniProt Q96RI1). Description: qHTS assay to identify small molecule antagonists of the farnesoid-X-receptor (FXR) signaling pathway (AID 743217; active = well fitted inhibition curve with a large enough effect in the signal ratio in the repeat runs, not every such curve was filed as active; the % refers to the signal ratio). The gist of the method:
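Quantitative HTS, beta-lactamase reporter format: FXR-UAS-bla HEK 293T cells co-treated 16 h at 37 °C with compounds and 50 uM final chenodeoxycholic acid, then read by B/G FRET fluorescence.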

Aryl hydrocarbon receptor (Homo sapiens), sequence (P35869 whole entry, looked up): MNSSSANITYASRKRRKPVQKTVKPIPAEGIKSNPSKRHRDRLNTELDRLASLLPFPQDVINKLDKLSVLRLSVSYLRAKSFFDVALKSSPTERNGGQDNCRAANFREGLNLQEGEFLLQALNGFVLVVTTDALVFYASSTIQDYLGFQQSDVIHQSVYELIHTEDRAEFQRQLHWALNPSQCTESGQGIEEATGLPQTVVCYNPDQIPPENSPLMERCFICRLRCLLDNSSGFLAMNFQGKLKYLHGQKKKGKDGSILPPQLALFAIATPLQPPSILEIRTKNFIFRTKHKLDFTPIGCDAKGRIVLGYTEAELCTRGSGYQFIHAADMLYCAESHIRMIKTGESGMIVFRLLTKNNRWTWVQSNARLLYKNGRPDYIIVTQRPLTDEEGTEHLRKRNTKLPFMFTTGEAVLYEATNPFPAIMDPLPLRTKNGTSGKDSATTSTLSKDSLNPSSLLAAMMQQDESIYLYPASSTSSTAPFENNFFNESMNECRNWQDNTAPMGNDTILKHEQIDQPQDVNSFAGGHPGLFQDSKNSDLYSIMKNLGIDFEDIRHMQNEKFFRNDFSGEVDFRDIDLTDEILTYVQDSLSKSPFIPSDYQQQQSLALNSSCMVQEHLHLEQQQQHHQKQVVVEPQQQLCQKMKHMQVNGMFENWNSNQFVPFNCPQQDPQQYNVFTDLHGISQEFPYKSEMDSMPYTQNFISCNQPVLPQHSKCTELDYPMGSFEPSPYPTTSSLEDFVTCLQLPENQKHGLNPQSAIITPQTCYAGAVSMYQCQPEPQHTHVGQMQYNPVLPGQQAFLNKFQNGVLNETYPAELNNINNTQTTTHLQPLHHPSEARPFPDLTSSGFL
Peroxisome proliferator-activated receptor gamma (Homo sapiens), sequence (P37231 whole entry, looked up): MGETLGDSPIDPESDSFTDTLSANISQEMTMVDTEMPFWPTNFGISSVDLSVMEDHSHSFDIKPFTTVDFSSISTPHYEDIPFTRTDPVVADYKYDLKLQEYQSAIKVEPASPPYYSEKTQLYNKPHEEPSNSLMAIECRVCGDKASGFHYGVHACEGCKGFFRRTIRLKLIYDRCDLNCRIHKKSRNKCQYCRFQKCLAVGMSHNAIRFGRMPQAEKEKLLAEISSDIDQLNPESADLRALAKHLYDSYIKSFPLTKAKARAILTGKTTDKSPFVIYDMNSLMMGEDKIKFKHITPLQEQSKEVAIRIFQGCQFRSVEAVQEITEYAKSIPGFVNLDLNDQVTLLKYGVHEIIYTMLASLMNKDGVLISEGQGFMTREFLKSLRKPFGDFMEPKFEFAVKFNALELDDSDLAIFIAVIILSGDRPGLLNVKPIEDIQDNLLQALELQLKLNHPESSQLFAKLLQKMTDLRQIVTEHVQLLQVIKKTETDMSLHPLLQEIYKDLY
Vitamin D3 receptor (Homo sapiens), sequence (P11473 whole entry, looked up): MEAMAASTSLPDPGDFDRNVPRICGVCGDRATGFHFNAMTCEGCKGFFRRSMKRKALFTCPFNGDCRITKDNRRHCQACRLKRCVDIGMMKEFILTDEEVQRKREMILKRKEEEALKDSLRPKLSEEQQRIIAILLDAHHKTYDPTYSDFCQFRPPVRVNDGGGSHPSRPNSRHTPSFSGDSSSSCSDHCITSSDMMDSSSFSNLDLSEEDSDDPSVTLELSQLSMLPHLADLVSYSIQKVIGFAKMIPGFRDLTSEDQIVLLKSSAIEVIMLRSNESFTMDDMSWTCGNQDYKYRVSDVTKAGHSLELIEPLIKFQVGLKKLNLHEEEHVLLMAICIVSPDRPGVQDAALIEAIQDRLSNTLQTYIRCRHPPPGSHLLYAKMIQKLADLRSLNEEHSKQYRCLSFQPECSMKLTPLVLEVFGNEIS
Peroxisome proliferator-activated receptor delta (Homo sapiens), sequence (Q03181 whole entry, looked up): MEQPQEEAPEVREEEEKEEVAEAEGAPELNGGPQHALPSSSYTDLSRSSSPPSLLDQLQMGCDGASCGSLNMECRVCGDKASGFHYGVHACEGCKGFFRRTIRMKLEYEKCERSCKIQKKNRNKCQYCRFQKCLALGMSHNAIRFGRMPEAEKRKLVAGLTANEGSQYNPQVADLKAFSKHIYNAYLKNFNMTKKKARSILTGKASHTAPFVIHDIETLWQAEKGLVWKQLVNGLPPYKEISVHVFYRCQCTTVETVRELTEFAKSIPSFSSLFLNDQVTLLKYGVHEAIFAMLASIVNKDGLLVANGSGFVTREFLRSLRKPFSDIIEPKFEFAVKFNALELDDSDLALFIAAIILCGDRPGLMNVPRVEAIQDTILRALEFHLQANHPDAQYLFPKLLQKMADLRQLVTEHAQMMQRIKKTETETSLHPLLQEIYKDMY
Bile acid receptor (Homo sapiens), sequence (Q96RI1 whole entry, looked up): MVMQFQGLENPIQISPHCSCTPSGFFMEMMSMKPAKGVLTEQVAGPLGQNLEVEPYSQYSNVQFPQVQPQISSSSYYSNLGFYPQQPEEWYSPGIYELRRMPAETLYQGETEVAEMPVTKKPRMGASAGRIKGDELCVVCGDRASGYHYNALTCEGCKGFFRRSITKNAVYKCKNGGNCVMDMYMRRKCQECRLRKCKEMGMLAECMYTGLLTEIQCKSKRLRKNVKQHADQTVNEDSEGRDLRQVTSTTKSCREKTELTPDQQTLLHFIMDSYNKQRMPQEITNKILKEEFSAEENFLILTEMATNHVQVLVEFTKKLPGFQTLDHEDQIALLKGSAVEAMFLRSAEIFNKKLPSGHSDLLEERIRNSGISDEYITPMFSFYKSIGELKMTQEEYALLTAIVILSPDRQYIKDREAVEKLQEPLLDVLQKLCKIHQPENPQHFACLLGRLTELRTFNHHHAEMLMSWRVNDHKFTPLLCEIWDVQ

Consider `C=CCOc1nc(OCC=C)nc(OCC=C)n1`, for which the Potency entry in [1], in assay [3], in [9] and in [13] was “inactive” each time. The Potency in assay [2] was 54.5 µM (active). Besides, the call in [4], in [5], in [6], in assay [7], in [8] and in assay [10] was inactive. Further, the result in assay [11], in assay [12] and in [14] was inactive.

On to `COC(=O)c1ccc(C(=O)OC)c(C(=O)OC)c1`, for which the Potency entry in assay [1], in assay [2], in assay [3], in [15], in assay [16] and in [9] was “inactive” each time. Besides, the Potency entry in assay [17] and in [13] was “inactive” each time. Moreover, the call in assay [4], in [5], in [6], in [7], in [8] and in assay [10] was inactive. Further, the compound was called inactive in assay [11].

On to `CCC(C(=O)NC(N)=O)c1ccccc1` (stereo not drawn), for which the Potency result in assay [1], in [2], in assay [3], in assay [15], in [9] and in assay [17] was “inactive” each time. For the same compound, in [13], the Potency entry is “inactive”. In addition, the compound was classed as inactive in [4], in assay [5], in assay [7], in [8] and in [18].

With `CCCc1ccccc1O`, the Potency result in [1], in [2], in assay [3], in assay [15], in assay [9] and in assay [17] was “inactive” throughout. For the same compound, the Potency entry in assay [13] is “inactive”. For the same compound, the outcome in assay [4], in assay [5], in assay [6], in [7], in assay [12] and in assay [14] was inactive.

Take `CCCCc1ccc2cccc(S(=O)(=O)O)c2c1`: the Potency result in assay [1], in assay [2], in [3], in assay [15], in assay [16] and in [9] was “inactive” throughout. In addition, the Potency entry in assay [17] and in assay [13] was “inactive” each time. Moreover, the result in [4], in [5], in assay [6], in [7], in assay [10] and in assay [11] was inactive. The result in assay [12] and in assay [14] was inactive.

For the compound `COC(=O)CCCCCCCCC(=O)OC`, the Potency result in assay [1], in [2], in assay [3], in assay [16], in [9] and in [17] was “inactive” in each case. In addition, the Potency entry in assay [13] was “inactive”. For the same compound, the compound was called inactive in [4], in assay [5], in assay [6], in assay [7], in assay [8] and in [10]. Besides, the compound was called inactive in assay [11], in assay [14] and in assay [19].

As for `CC1=CC(C)C(C=O)C(C)C1` (stereo not drawn), the Potency result in [1], in assay [2], in assay [3], in assay [15], in assay [16] and in assay [9] was “inactive” each time. Besides, the Potency entry in assay [17] was “inactive”. Further, the compound was classed as inactive in assay [4], in assay [5], in assay [6], in assay [7], in assay [20] and in assay [12]. In addition, the result in assay [18], in assay [14] and in assay [19] was inactive.

For the compound `OCCN1C[C@H](O)[C@@H](O)[C@H](O)[C@H]1CO`, the Potency entry in [1], in [2], in assay [3], in assay [15], in assay [16] and in assay [9] was “inactive” each time. Moreover, the Potency result in [17] and in assay [13] was “inactive” each time. The outcome in assay [4], in assay [5], in [6], in assay [7], in [8] and in assay [10] was inactive. Further, the outcome in [11] and in [12] was inactive.
